This passage reports binding signal results from paper PMC7862700, “An all-to-all approach to the identification of sequence-specific readers for epigenetic DNA modifications on cytosine”.

Common to all, as to assay: DAPPL (digital affinity profiling via proximity ligation, sequencing); 10 mM Tris-HCl pH 7.5, 50 mM NaCl, 1 mM DTT, 4% glycerol, room temperature, 30 min; GST-TFs on glutathione beads, 16-mer random dsDNA library, 0.1% formaldehyde crosslink after washing; high values mean tight binding
For one assay, the target named is T1, FLI1 (Homo sapiens, UniProt Q01543 1-452).
T1 sequence: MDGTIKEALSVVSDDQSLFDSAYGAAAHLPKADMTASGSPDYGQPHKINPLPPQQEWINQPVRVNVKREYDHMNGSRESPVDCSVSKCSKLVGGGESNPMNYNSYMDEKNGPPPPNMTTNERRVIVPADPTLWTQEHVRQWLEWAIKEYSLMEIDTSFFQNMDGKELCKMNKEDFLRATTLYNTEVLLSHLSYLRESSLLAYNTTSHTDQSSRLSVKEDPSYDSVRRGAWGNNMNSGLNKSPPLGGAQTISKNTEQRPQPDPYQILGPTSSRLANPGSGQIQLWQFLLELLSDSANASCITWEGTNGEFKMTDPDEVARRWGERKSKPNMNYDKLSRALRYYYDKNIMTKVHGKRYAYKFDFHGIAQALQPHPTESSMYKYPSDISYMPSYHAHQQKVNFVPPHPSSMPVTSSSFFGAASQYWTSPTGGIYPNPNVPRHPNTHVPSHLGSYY
Particulars: protein: recombinant; tags: N-terminal GST; dsDNA, one strand shown. The method in brief:
(§1)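 Pools were built from human transcription factors expressed in yeast as GST fusions, captured on glutathione beads and DNA-barcoded, along with a tag-only sample. Incubation with 200 nmole of a 16-mer random double-stranded DNA library lasted 30 min at room temperature in Tris/NaCl/DTT/glycerol buffer, and was followed by washing, 0.1% formaldehyde crosslinking, proximity ligation, PCR amplification and Illumina NextSeq500 sequencing. Binding signal is the quotient of each hexamer's read frequency for a factor and its frequency for the tag-only sample.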

The target in a further assay is T2, ELK1 (Homo sapiens, UniProt P19419 1-428).
T2 sequence: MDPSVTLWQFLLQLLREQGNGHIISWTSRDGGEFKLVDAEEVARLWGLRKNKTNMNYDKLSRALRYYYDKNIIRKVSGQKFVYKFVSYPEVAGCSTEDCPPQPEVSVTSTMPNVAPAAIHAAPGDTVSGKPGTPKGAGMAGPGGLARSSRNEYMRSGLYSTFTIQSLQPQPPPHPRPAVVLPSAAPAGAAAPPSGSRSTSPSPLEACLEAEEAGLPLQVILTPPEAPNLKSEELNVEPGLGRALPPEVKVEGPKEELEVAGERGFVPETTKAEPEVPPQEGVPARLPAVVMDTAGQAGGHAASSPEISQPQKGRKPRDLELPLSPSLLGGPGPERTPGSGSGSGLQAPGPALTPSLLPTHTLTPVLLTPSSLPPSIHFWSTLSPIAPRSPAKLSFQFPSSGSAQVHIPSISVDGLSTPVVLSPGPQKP
Particulars: protein: recombinant; tags: N-terminal GST; dsDNA, one strand shown. The method in brief:
as §1

For another assay, the target named is T3, GABPA (Homo sapiens, UniProt Q06546 1-454).
T3 sequence: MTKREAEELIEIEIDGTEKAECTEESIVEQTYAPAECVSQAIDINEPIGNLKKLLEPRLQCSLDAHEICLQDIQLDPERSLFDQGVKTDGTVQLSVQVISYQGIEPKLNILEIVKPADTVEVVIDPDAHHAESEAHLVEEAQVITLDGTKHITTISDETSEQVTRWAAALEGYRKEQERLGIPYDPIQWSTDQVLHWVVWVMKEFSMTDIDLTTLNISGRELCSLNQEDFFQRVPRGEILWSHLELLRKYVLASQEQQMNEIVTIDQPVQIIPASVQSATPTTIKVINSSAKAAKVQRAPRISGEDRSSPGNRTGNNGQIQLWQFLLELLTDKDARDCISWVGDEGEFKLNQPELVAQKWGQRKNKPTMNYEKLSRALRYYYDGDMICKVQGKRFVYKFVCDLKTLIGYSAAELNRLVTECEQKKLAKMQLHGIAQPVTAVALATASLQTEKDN
The conditions noted are these: protein: recombinant; tags: N-terminal GST; dsDNA, one strand shown. The method in brief: as §1

The next assay concerns the target T4, ERG (Homo sapiens, UniProt P11308 1-479).
T4 sequence: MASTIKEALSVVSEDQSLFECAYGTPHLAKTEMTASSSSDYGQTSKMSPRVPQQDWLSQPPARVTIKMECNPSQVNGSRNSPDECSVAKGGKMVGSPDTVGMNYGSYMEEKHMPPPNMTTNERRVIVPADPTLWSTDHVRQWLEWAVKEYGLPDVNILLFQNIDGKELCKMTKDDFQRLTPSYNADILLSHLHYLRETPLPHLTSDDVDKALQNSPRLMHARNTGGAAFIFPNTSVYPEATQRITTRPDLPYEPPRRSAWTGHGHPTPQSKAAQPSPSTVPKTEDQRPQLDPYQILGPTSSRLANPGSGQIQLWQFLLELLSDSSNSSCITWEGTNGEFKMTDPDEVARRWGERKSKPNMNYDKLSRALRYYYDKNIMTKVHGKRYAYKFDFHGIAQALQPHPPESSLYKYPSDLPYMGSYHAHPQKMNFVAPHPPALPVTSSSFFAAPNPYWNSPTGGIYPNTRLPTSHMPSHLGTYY
The conditions noted are these: protein: recombinant; tags: N-terminal GST; dsDNA, one strand shown. In a few lines: as §1

In the next assay the target is ELF1 (Homo sapiens, UniProt P32519 1-619). The conditions noted are these: protein: recombinant; tags: N-terminal GST; dsDNA, one strand shown. The method in brief:
as §1

The next assay has as its target T5, EHF (Homo sapiens, UniProt Q9NZC4 1-300).
T5 sequence: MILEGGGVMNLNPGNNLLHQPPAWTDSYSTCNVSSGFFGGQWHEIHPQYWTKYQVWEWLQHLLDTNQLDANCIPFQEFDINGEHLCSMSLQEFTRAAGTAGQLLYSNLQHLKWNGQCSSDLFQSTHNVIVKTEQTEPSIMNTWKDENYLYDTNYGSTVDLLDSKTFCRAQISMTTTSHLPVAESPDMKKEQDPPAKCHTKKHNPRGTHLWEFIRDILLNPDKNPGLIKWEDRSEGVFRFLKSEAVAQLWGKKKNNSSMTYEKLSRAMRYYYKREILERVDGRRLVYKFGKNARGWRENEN
Particulars: protein: recombinant; tags: N-terminal GST; dsDNA, one strand shown. The method in brief: as §1

In the next assay the target is SPI1 (Homo sapiens, UniProt P17947 1-270). Particulars: protein: recombinant; tags: N-terminal GST; dsDNA, one strand shown. The method in brief:
as §1

The target of the next assay is SPIB (Homo sapiens, UniProt Q01892 1-262). Particulars: protein: recombinant; tags: N-terminal GST; dsDNA, one strand shown. In a few lines: as §1
SPIB, sequence (Q01892 whole entry): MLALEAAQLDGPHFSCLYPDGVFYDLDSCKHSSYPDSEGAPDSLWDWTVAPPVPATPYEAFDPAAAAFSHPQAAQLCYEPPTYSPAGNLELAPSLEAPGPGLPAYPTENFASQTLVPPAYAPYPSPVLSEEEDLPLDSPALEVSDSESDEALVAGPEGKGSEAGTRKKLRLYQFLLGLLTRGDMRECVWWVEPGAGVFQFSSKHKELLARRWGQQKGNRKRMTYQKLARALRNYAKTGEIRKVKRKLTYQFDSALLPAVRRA
For a further assay, the target named is T6, ELK3 (Homo sapiens, UniProt P41970 1-407).
T6 sequence: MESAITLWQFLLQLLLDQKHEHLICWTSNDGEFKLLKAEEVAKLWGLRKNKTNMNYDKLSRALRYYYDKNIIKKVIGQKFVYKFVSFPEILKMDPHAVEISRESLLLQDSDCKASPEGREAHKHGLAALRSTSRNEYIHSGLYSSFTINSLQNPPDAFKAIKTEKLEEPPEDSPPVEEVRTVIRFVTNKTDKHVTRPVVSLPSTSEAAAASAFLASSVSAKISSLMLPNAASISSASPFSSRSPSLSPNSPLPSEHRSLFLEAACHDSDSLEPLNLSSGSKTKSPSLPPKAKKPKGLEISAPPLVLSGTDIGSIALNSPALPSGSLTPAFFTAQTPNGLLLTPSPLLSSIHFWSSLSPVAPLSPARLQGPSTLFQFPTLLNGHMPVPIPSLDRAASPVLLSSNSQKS
Particulars: protein: recombinant; tags: N-terminal GST; dsDNA, one strand shown. The method in brief: as §1

A further assay has as its target T7, FEV (Homo sapiens, UniProt Q99581 1-238).
T7 sequence: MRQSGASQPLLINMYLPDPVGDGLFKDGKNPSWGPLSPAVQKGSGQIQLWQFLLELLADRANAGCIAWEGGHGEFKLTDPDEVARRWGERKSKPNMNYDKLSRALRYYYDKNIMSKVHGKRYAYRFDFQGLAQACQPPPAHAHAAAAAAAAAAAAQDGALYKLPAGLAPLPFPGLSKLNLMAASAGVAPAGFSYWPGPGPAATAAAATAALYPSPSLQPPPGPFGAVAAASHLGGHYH
Particulars: protein: recombinant; tags: N-terminal GST; dsDNA, one strand shown. In a few lines: as §1

A further assay addresses ETV5 (Homo sapiens, UniProt P41161 1-510). The conditions noted are these: protein: recombinant; tags: N-terminal GST; dsDNA, one strand shown. The method in brief:
as §1

The next assay concerns the target HSF1 (Homo sapiens, UniProt Q00613 1-529). Particulars: protein: recombinant; tags: N-terminal GST; chain copies: 3; dsDNA, one strand shown. In a few lines:
as §1

The target of the next assay is T8, SPIC (Homo sapiens, UniProt Q8N5J4 1-248).
T8 sequence: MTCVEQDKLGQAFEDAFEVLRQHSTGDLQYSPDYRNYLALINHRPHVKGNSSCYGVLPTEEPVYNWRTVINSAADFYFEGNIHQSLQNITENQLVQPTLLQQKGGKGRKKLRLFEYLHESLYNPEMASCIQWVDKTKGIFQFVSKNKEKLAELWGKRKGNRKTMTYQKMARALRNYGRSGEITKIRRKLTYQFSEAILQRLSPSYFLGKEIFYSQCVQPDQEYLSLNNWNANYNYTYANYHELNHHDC
Particulars: protein: recombinant; tags: N-terminal GST; dsDNA, one strand shown. In a few lines:
as §1

Another assay deals with ELF4 (Homo sapiens, UniProt Q99607 1-663). Particulars: protein: recombinant; tags: N-terminal GST; dsDNA, one strand shown. In a few lines: as §1
ELF4, sequence (Q99607 whole entry): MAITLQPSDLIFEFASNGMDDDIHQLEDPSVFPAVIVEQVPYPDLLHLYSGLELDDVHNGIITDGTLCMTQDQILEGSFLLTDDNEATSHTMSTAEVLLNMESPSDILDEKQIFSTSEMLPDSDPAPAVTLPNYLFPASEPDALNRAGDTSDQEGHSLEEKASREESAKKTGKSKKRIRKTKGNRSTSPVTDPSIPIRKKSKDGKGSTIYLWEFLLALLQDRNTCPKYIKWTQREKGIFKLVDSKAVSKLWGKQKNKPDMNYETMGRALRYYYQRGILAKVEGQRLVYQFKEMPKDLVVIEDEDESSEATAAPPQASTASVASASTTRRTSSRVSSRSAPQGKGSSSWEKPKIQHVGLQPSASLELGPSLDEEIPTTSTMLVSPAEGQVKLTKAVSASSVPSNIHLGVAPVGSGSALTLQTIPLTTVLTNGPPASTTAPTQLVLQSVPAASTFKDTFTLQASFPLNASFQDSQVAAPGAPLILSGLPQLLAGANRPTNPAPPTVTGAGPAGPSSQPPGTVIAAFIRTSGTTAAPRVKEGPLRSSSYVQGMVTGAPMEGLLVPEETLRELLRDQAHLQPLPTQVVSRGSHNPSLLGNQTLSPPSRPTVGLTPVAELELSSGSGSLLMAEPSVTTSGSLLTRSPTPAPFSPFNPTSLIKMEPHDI
A further assay addresses T9, ELK4 (Homo sapiens, UniProt P28324-2 1-405).
T9 sequence: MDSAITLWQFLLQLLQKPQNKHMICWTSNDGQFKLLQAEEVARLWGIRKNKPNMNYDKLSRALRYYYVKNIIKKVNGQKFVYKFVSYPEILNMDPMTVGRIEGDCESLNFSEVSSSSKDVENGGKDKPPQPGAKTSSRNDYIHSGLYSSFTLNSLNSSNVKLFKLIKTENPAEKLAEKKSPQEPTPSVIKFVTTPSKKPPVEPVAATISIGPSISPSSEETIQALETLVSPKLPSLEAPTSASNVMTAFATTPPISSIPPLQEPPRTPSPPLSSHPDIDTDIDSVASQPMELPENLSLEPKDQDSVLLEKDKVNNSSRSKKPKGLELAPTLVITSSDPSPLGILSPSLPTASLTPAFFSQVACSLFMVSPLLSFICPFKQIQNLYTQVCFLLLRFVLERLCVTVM
Particulars: protein: recombinant; tags: N-terminal GST; dsDNA, one strand shown. The method in brief:
as §1

The target in a further assay is T10, ETV2 (Homo sapiens, UniProt O00321 1-342).
T10 sequence: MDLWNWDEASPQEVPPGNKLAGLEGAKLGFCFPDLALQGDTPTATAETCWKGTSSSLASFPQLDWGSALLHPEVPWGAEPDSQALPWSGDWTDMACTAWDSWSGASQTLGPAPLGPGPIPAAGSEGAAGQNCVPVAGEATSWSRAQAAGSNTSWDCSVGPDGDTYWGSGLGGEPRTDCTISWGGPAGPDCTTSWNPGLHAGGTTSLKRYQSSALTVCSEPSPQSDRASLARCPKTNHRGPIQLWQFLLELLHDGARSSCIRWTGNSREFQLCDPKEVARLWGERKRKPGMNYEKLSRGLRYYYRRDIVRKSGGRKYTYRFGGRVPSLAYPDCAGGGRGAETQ
Particulars: protein: recombinant; tags: N-terminal GST; dsDNA, one strand shown. The method in brief: as §1

A further assay deals with T11, ELF3 (Homo sapiens, UniProt P78545 1-371).
T11 sequence: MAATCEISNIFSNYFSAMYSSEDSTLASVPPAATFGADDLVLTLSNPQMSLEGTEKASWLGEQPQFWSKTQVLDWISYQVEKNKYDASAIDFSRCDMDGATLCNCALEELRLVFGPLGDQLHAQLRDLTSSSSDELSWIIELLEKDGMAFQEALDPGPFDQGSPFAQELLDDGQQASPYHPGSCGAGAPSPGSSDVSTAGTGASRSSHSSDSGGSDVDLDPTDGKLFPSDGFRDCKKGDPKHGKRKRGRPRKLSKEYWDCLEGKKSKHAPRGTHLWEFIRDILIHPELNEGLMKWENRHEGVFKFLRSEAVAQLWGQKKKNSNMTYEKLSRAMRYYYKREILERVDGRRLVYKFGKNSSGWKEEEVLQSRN
Particulars: protein: recombinant; tags: N-terminal GST; dsDNA, one strand shown. The method in brief: as §1

Another assay has as its target CRX (Homo sapiens, UniProt O43186 1-299). The conditions noted are these: protein: recombinant; tags: N-terminal GST; dsDNA, one strand shown. The method in brief: as §1
For the next assay, the target named is ETV1 (Homo sapiens, UniProt P50549 1-477). The conditions noted are these: protein: recombinant; tags: N-terminal GST; dsDNA, one strand shown. The method in brief:
as §1

HSF1, sequence (Q00613 whole entry): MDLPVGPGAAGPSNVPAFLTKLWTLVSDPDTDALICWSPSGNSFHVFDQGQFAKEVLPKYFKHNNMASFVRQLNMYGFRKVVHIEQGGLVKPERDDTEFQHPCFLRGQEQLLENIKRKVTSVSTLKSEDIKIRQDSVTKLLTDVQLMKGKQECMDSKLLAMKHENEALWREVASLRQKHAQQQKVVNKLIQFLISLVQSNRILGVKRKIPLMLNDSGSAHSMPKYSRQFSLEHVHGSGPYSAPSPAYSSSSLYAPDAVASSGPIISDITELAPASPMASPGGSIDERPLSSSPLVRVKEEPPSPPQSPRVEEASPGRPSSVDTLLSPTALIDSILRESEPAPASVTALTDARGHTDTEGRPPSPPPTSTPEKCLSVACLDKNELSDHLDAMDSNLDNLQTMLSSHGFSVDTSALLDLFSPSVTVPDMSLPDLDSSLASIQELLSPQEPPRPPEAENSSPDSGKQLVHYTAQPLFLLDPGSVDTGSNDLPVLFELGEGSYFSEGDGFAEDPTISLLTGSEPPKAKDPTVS
CRX, sequence (O43186 whole entry): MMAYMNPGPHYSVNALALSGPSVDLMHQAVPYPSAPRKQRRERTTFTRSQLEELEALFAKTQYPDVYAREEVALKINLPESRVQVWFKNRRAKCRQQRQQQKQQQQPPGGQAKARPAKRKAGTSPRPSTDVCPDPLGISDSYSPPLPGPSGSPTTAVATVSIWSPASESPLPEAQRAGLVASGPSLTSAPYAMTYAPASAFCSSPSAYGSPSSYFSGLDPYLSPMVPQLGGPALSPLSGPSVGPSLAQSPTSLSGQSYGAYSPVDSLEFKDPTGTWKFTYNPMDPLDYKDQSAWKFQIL
ETV1, sequence (P50549 whole entry): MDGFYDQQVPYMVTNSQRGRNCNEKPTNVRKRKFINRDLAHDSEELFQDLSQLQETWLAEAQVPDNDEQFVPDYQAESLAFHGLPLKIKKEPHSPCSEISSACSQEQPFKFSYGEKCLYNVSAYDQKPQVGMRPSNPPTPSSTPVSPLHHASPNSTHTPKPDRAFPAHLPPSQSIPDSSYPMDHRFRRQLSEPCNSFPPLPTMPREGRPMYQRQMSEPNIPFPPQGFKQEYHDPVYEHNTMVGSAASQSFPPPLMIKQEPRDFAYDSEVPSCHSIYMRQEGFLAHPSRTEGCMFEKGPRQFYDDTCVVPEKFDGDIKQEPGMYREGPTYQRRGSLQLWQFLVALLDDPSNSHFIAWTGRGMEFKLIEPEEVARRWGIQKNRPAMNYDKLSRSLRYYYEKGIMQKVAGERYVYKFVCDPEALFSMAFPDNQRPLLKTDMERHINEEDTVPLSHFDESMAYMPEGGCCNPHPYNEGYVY
ETV5, sequence (P41161 whole entry): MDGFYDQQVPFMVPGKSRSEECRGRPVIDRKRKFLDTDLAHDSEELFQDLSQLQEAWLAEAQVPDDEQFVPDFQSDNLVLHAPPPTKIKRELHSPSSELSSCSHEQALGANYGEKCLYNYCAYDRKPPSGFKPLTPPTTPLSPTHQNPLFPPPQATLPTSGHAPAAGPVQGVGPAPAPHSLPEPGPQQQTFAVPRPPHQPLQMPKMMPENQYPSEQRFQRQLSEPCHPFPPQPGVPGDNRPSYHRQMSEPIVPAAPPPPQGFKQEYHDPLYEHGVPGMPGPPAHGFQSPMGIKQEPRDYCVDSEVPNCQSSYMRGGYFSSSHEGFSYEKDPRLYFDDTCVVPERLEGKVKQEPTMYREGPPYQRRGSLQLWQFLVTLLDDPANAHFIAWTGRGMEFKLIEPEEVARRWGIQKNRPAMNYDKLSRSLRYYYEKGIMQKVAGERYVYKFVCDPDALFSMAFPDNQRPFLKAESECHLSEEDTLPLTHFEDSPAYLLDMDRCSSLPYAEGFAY
ELF1, sequence (P32519 whole entry): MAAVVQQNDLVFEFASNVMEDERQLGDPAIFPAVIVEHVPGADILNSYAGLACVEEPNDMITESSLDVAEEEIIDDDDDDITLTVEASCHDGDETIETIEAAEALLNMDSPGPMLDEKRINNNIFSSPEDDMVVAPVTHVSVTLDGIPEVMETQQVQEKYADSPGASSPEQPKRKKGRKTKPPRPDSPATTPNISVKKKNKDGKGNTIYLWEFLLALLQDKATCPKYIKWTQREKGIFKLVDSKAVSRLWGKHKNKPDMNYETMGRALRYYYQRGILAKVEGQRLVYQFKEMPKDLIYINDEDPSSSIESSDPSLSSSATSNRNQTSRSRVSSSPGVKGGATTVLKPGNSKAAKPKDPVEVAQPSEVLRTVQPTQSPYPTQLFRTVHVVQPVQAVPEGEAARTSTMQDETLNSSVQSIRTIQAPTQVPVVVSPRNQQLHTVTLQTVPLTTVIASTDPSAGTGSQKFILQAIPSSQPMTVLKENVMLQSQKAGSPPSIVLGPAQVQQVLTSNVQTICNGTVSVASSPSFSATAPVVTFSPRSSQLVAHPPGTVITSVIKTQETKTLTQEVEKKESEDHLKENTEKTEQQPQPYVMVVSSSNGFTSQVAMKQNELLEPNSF

Regarding CACCTT, the binding signal was 1.36 fold enrichment (6-mer frequency, TF over GST control) with FLI1; 1.28 fold enrichment (6-mer frequency, TF over GST control) in the assay with ELK1; 1.22 fold enrichment (6-mer frequency, TF over GST control) with GABPA; 1.26 fold enrichment (6-mer frequency, TF over GST control) with ERG; 1.24 fold enrichment (6-mer frequency, TF over GST control) with ELF1; 1.34 fold enrichment (6-mer frequency, TF over GST control) with EHF. Moreover, the binding signal with SPI1 was 1.25 fold enrichment (6-mer frequency, TF over GST control); with SPIB, 1.18 fold enrichment (6-mer frequency, TF over GST control); with ELK3 it was 1.26 fold enrichment (6-mer frequency, TF over GST control); with FEV, 1.31 fold enrichment (6-mer frequency, TF over GST control); in the assay with ETV5 it was 1.18 fold enrichment (6-mer frequency, TF over GST control); with HSF1 it was 1.08 fold enrichment (6-mer frequency, TF over GST control). Further, the binding signal is 1.2 fold enrichment (6-mer frequency, TF over GST control) in the assay with SPIC; 1.37 fold enrichment (6-mer frequency, TF over GST control) with ELF4; 1.39 fold enrichment (6-mer frequency, TF over GST control) with ELK4; 1.25 fold enrichment (6-mer frequency, TF over GST control) with ETV2; 1.26 fold enrichment (6-mer frequency, TF over GST control) in the assay with ELF3; 1.1 fold enrichment (6-mer frequency, TF over GST control) with CRX. The binding signal with ETV1 was 1.35 fold enrichment (6-mer frequency, TF over GST control).
